Experimental findings from PubChem BioAssay (NCATS) are described below.

Molecules are shown by their SMILES. Inconclusive results are not listed. Active and inactive are the calls of the source. Calls follow the shape of the dose curve; as a rule, active = well fitted cell-killing curve with a large enough effect; inconclusive = small, poorly fitted or top-dose-only effect; inactive = flat fitted curve, though single readings scatter.
Potency is read from the fitted curve at half-maximal effect.

A short description of the test: Quantitative highthroughput screen to assess conditional lethalithy of P12 Ichikawa cells grown in RPMI1640 with untreated serum (RPMI+s) (AID 1963881). Also: nearly all actives have a fitted effect of over 35% in size. The note with it: ATP luminescence, 48 h; Potency: viability; series mostly up to 45.8 µM; viability: at the top concentration. The text has this: Assay Provider: Jason Cantor Ph.D.
Department of Biochemistry
University of Wisconsin-Madison, Madison, WI, USA
Chemical screening studies have identified drug sensitivities across hundreds of cancer cell lines but most putative therapeutics fail to translate. Discovery and development of drug candidates in models that more accurately reflect nutrient levels in human blood is a major challenge. Here we performed high-throughput screens in conventional versus Human Plasma-Like Medium (HPLM) to identify compounds that were "missed" when screening using the artificial culture condition. Sets of conditional anticancer compounds spanned phases of clinical development and included non-oncology drugs were assessed. […] We also traced conditional phenotypes for several chemotherapeutics to availability of HPLM-specific metabolites and confirmed others for compounds whose reported targets are encoded by nonessential genes. Our findings establish generalizable strategies for exploiting conditional lethality in HPLM to reveal therapeutic candidates and mechanisms of action in cancer cells.
Described herein are the results of each viability screens against three cell lines: NOMO1 (an acute myeloid leukemia cell line); P12-Ichikawa (a T-cell acute lymphoblastic leukemia); and SEM (a B-cell ALL). Each assay was screened using 3 different cell culture media: homemade human plasma-Like medium with 10% dialyzed fetal bovine serum (HPLM+ds); RPMI1640 with 10% untreated FBS and 5mM glucose (RPMI+s); and RPMI1640 with 10% dialyzed fetal bovine serum and 5 mM glucose (RPMI+ds).
PROTOCOL TABLE (as described by Inglese J, Shamu CE and Guy RK. 2007)
SEQUENCE No. (e.g., 1, 2, 3, etc.); […] (e.g., Cells, Incubation, Reagent, etc.); VALUE and DESCRIPTION.
1; Cells; 5 uL; white, solid bottom 1536-well Greiner assay plate.
2; Compounds; 23 nL; Kalypsis pin tool (Wako USA) equipped with a 1536-well pin head to transfer to the assay plates.
3; Incubation; 48 hours; 37C incubation.
4; Reagent; 3 uL; CellTiter Glo (Promega).
5; Incubation; 5 min, room temperature
6; Detection; Luminescence, Viewlux PerkinElmer.
NOTES (numbers refer to Sequence numbers above)
1. Briefly, 5 ul of cell reagent was dispensed using a Multidrop Combi Dispenser. The NOMO1 and SEM cells were plated at 500 cells/well and the P12-Ichikawa line at 1000 cells/well.
2. After seeding the cells, 23 nL of MIPE 4.1 library compounds (in DMSO) were added to each plate using a Kalypsys 1536 Pintool dispenser. Bortezomib at final concentration of […] and DMSO were added to each plate as positive and negative controls respectively. For each screen, MIPE 4.1 compounds were added over an eleven-point concentration range […] in 3-fold dilutions.
3. Each plate was covered with a stainless steel gasketed lid to prevent evaporation and incubated for 48 hour at 37C, 95% relative humidity, and 5% CO2.
4-5. Three microliter CellTilter-GloTM luminescent substrate mix (Promega) reagent was added to the assay plate and incubated at room temperature for 5 min.
6. The luminescence signal was measured using a ViewLux (PerkinElmer) multiplate reader with a 2 second exposure time per plate. Data for each compound were normalized as percent viability such that measurements for DMSO and the empty well controls in each plate were defined as 100% and 0%, respectively.
As for `CC(C)[C@]12O[C@@H]1[C@@H]1O[C@]13[C@]1(O[C@H]1C[C@@H]1C4=C(CC[C@@]13C)C(=O)OC4)[C@H]2O`, the Potency is 0.0015 µM (active).

As for `CC(C)(O)C=CC(=O)[C@](C)(O)[C@H]1[C@H](O)C[C@]2(C)[C@@H]3CC=C4[C@@H](C=C(O)C(=O)C4(C)C)[C@]3(C)C(=O)C[C@@]12C`, the Potency was 0.148 µM (active).

As a reminder, the viability is a read-out of living cells in per cent, often relative to untreated cells. As for `O=c1[nH]c2ccccc2n1CCCN1CCC(n2c(=O)[nH]c3cc(Cl)ccc32)CC1`, the “viability” value is 104% (inactive).

In the case of `C#C[C@]1(O)C=C[C@@H]2[C@@H]3CCC4=CC(=O)CC[C@@H]4[C@H]3CC[C@@]21CC`, the “viability” value was 91.1% (inactive).

Take `COC1=C[C@@H]2[C@@H]3Cc4ccc(OC)c(O)c4[C@]2(CCN3C)CC1=O`: the “viability” value is 97% (inactive).

With `O=C1C=CC[C@@H]2[C@H]3CCCN4CCC[C@@H](CN12)[C@@H]34`, the “viability” value was 98.4% (inactive).

Consider `O=c1[nH]c2ccc(Cl)cc2c(N[C@@H]2CN3CCC2CC3)c1-c1nc2ccccc2[nH]1`, for which the Potency is 0.166 µM (active).

In the case of `O=C(O)c1nn(Cc2ccc(Cl)cc2Cl)c2ccccc12`, the “viability” value was 100% (inactive).

Regarding `Cc1sc2c(c1C)C(c1ccc(Cl)cc1)=N[C@@H](CC(=O)OC(C)(C)C)c1nnc(C)n1-2`, the Potency was 1.87 µM (active).

Turning to `O=[N+]([O-])c1ncc[nH]1`, the “viability” value was 97.1% (inactive).

For the compound `CCOC(=O)Nc1ccc(NCc2ccc(F)cc2)cc1N`, the “viability” value was 98.3% (inactive).

Consider `CN1C(=O)CCS(=O)(=O)C1c1ccc(Cl)cc1` (stereo not given), for which the “viability” value is 97.7% (inactive).

For `CC(N[C@H]1C[C@H]1c1ccccc1)c1ccc2c(c1)OCCO2` (stereo not given in full), the “viability” value is 95.6% (inactive).

In the case of `O=C1CCC[C@@H]2[C@H]3CCCN4CCC[C@@H](CN12)[C@@H]34`, the “viability” value is 88% (inactive).

On to `CC[C@H]1C=CC=CC[C@@H](C)[C@H](O)[C@@](C)(O)C(=O)[C@@H](C)[C@H](O)[C@@H](C)C(=O)[C@@H](C)[C@H](O)[C@@H](C)C=CC(=O)O[C@@H]2[C@@H](C)[C@H](CC1)O[C@]1(CC[C@H](C)[C@H](C[C@@H](C)O)O1)[C@H]2C`, for which the Potency is 16.6 µM (active).

For the compound `O=c1[nH]c2ccccc2n1C1CCN(Cc2ccc(-c3[nH]c4cc5ncnc5cc4nc3-c3ccccc3)cc2)CC1`, the “viability” value was 93.4% (inactive).

Consider `C=C(C)[C@H]1Cc2c(ccc3c2O[C@@H]2COc4cc(OC)c(OC)cc4[C@@H]2C3=O)O1`, for which the Potency is 2.09 µM (active).

Turning to `CCN(CC)C(=O)c1ccc(C2=CC3(CCNCC3)Oc3cccc(O)c32)cc1`, the “viability” value was 99.6% (inactive).

Turning to `C[C@@H]1[C@@H](C(=O)C[C@H]2O[C@@H]3O[C@]4(C)CC[C@@H]5[C@H](C)CC[C@@H]([C@H]2C)[C@@]35OO4)O[C@@H]2O[C@]3(C)CC[C@H]4[C@H](C)CC[C@@H]1[C@@]24OO3`, the Potency was 23.5 µM (active).

`C[C@]12CC[C@@H]3[C@@H](CCC4=CC(=O)CC[C@@H]43)[C@@H]1CC[C@@H]2OC(=O)CCc1ccccc1`: the “viability” value is 105% (inactive).

`Oc1ccc2c3c1O[C@H]1c4[nH]c5c(c4C[C@@]4(O)[C@@H](C2)N(CC2CC2)CC[C@]314)C[C@@]1(O)[C@H]2Cc3ccc(O)c4c3[C@@]1(CCN2CC1CC1)[C@H]5O4`: the “viability” value was 106% (inactive).

For `N[C@@H](Cc1ccc(N(CCCl)CCCl)cc1)C(=O)O`, the Potency is 4.69 µM (active).

For the compound `C=C[C@@H]1CN2CCC1C[C@@H]2[C@@H](O)c1ccnc2ccccc12` (stereo not given in full), the “viability” value is 80% (inactive).

With `CC(C)N[C@@H]1CCn2c(=O)[nH]c3cccc(c32)[C@@H]1O`, the “viability” value is 99.6% (inactive).

For the compound `O=S(=O)(F)Cc1ccccc1`, the “viability” value was 72.7% (inactive).

As for `CNC(=O)c1ccc(N2C(=S)N(c3ccc(C#N)c(C(F)(F)F)c3)C(=O)C23CCC3)cc1F`, the “viability” value is 108% (inactive).

For `COCC1(CO)C(=O)C2CCN1CC2` (stereo not given), the Potency was 16.6 µM (active).

Turning to `CC1=C2C[C@@H]3[C@@H](CC=C4C[C@@H](O)CC[C@@]43C)[C@@H]2CC[C@]12O[C@H]1C[C@H](C)CN[C@H]1[C@H]2C`, the “viability” value was 93.7% (inactive).

Take `Clc1ccccc1C(c1ccccc1)(c1ccccc1)n1cccn1`: the “viability” value was 102% (inactive).

As to `CCCC(C)(COC(N)=O)COC(=O)NC(C)C` (stereo not given), the “viability” value was 99.5% (inactive).

Consider `C[C@]12CCC(=O)C=C1CC[C@@H]1[C@H]3CC[C@](C)(O)[C@@]3(C)CC[C@@H]12`, for which the “viability” value is 87.9% [at 92.2 µM] (inactive).

In the case of `COc1cc(C(=O)N2CC[C@@H](O)[C@@H](N)C2)cc2nc(-c3cc4ccccc4n3CC3CC3)n(C)c12`, the Potency was 1.05 µM (active).

Regarding `COC[C@H]1OC(=O)c2coc3c2[C@@]1(C)C1=C(C3=O)C2CCC(=O)[C@@]2(C)C[C@H]1OC(C)=O` (stereo not given in full), the “viability” value is 88% (inactive).

With `CC(=Cc1csc(C)n1)[C@@H]1C[C@H]2O[C@@H]2CCC[C@H](C)[C@@H](O)[C@@H](C)C(=O)C(C)(C)[C@@H](O)CC(=O)O1`, the “viability” value is 18.3% (inactive).

Consider `C[C@]12CC[C@H]3[C@@H](CCC4=CC(=O)CC[C@@]43C)[C@H]1CC[C@H]2O`, for which the “viability” value is 102% (inactive).

Turning to `CC(C)C[C@H](CN)CC(=O)O`, the “viability” value is 106% (inactive).

In the case of `CCOc1ccccc1-n1c(C(C)N2CCN(C(=O)COc3ccc(Cl)cc3)CC2)nc2ccccc2c1=O` (stereo not given), the Potency was 1.48 µM (active).

With `O=C(O)CNC(=O)c1c(O)c2ccccc2n(Cc2ccccc2)c1=O`, the “viability” value is 100% (inactive).

`O=P1(NCCCl)OCCCN1CCCl` (stereo not given): the “viability” value was 78.6% (inactive).

Regarding `COc1ccc(C(=O)c2c(C)n(CCN3CCOCC3)c3ccccc23)cc1`, the “viability” value is 97.2% (inactive).
